Screening results from PubChem BioAssay.
PostGolgi yeast = growth inhibition of a yeast mutant, post-Golgi transport screen | inhibition, % at 10 µM | 98,000 compounds, 0.9% hits | post-Golgi transport phenotypic cell assay;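 further: yeast cells grown in 1536-well plates; yeast grown about 18 h at 30C before absorbance read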
DAT uptake mod = changed human dopamine transporter uptake under cocaine IC80; LLC-PK1 hDAT cells, [14C]-dopamine uptake with cocaine IC80; actives deviate in either direction; B-score at 10 µM; 110,000 compounds, 1.3% hits; Q01959;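 active means Z score or B-score, a plate-position-corrected score, falls beyond the plate's 99.7% confidence bounds, in either direction; inactive means both scores lie inside the 99.7% bounds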;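 further: scored against the spread of the other compound wells on the same plate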
PLAP activator = human PLAP activation; purified PLAP enzyme, luminescent substrate read-out; active compounds read high; P05187; 96,000 compounds, 1.2% hits; activation fold at 20 µM; AID 696; in the data active means activation fold above about 2
Target sequence (P05187 whole entry, looked up): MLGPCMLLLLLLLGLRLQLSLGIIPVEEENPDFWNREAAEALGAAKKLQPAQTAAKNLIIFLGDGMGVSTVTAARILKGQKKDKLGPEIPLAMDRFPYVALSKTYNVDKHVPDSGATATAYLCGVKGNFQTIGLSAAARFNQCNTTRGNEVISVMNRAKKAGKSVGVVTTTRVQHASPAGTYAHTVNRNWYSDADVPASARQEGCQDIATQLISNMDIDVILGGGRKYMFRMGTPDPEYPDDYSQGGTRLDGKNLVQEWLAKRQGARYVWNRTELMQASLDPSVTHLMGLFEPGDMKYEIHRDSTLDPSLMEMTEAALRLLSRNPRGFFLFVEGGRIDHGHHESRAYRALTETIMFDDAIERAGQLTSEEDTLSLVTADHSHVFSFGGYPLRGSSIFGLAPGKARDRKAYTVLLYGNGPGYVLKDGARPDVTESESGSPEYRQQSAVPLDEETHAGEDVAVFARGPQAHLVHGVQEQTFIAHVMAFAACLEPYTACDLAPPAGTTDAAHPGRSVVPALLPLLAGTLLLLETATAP
Cav32 inh = human Cav3.2 channel inhibition, primary screen; O95180; Cav3.2-expressing cells, Fluo-4 calcium fluorescence FDSS; active compounds read low; B-score at 10 µM; 100,000 compounds, 4% hits; AID 449739;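 active means single-dose well whose peak fluorescence ratio is a statistical outlier from its plate by either plate-standardised score or position-corrected B-score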
PostGolgi ctrl = inhibits growth of the yeast control strain. efflux-deficient yeast background strain, growth absorbance A615, 16 h. inhibition, % at 10 µM. 98,000 compounds, 5% hits. AID 738
Active calls of the source: *; nt = no result given. An excerpt weighted towards active compounds, which were near 9.6% of everything screened. Unless noted, no stated cut-off is given here; in the data, active means inhibition above about 30%; inactive means the rest.

SMILES	PostGolgi yeast	DAT uptake mod	PLAP activator	Cav32 inh	PostGolgi ctrl
CCN(CC)S(=O)(=O)c1ccc(NS(=O)(=O)c2ccc(C)c(C)c2)cc1	-0.6	1.02	1.5	-4.35*	2.4
CCOC(=O)c1cc2c(c(CSc3nc4ccccc4c(=O)n3Cc3ccco3)c1)OCOC2	3.5	0.607	0.9	0.102	9.4
O=C(NC1CCCCC1)C(c1cccs1)N(Cc1cccs1)C(=O)c1cccs1 (stereo not given)	nt	-0.466	nt	-5.26*	nt
COc1ccccc1N1CCN(CC(=O)Nc2ccc(Cl)c(C(F)(F)F)c2)CC1	nt	-0.0378	nt	-4.16*	nt
COc1cc(NC2c3ccccc3C(=O)N2Cc2ccc3c(c2)OCO3)cc(OC)c1OC (stereo not given)	-5.8	0.241	1.1	-0.749	14.1
Cc1c(C(=O)Nc2ccc(F)cc2)oc2ccc(S(=O)(=O)N3CCC4(CC3)OCCO4)cc12	-2.6	-0.237	1	-0.921	8.7
Cc1cc(C)c(S(=O)(=O)N2CCCCC2)c(C)c1N(C)S(=O)(=O)c1ccccc1	3.1	0.194	1.1	-4.34*	9.6
CCCn1c(CN2CCN(C(=O)c3ccco3)CC2)nc2c1c(=O)n(C)c(=O)n2C	5.8	-0.00671	1	0.197	35.4*
COCCNC(=O)c1cnn2c1NC(c1ccco1)CC2C(F)(F)F (stereo not given)	nt	-1.53	nt	-0.276	nt
C=CCc1cccc(C2Nc3ccccc3C(=O)N2O)c1O (stereo not given)	9.8	1.3	1.3	-9.81*	8.2
CON=C1CCN(c2ncc(C(F)(F)F)cc2Cl)CC1	8.8	-0.09	1	-0.418	7.4
COC(=O)CN1C(=S)N(Cc2ccccc2)C(=O)C1CC(=O)Nc1ccc(Br)cc1 (stereo not given)	-1.4	-0.00628	1.1	-3.39	78.9*
CC(OC(=O)c1ccc2ccccc2n1)C(=O)Nc1ccc(N2CCOCC2)cc1 (stereo not given)	3.5	0.896	0.8	-0.422	31.3*
CC(=O)Nc1ccc(S(=O)(=O)N2CCN(C)CC2)cc1	-2.6	-1.38	1	0.211	3.4
CCNc1nc(N2CCOCC2)nc(N(c2ccccc2)c2ccccc2)n1	-4.8	0.339	1.1	1.4	9.4
O=C(c1cnccn1)N(c1ccccc1)C1(C(=O)NC2CCCCC2)CCCCC1	-0.2	0.911	1.3	0.0639	33.2*
CN(C)C(=O)CSc1nnc(Cc2ccc([N+](=O)[O-])cc2)o1	-1.5	-1.19	1	1.41	-3.8
CCn1c(=O)cc(SCC(=O)NCCCN2CCN(c3ccccc3F)CC2)c2ccccc21	9.2	0.279	1.6	-3.39*	1.9
O=[N+]([O-])c1ccc(O)c(-c2nc(-c3ccccc3)c(-c3cccs3)[nH]2)c1	13.6	-0.703	1.3	0.429	44.7*
Cc1cc(C)cc(-n2c(C)cc(/C=N/NC(=O)CN(c3c(C)cccc3C)S(C)(=O)=O)c2C)c1	0.6	-1.18	2*	nt	19.3
CC(C)C(=O)Nc1ccc(NC(=O)c2cccc(F)c2)cn1	19.3	1.69	0.8	0.303	-1.6
CCCCCCNC(=O)c1cc(-c2ccco2)nc2ccccc12	nt	1.33	nt	-1.98	nt
Cc1ccc(NC(=O)CS(=O)CC(=O)NC(C)CCc2ccco2)cc1Cl (stereo not given)	8.5	-0.381	0.9	-0.519	46.6*
Cc1c(C(=O)NCc2ccc3c(c2)OCO3)oc2ccccc12	nt	-0.194	nt	-5.64*	nt
CCn1cc(C(=O)NCCC2=CCCCC2)c(=O)c2cc(S(=O)(=O)N(C)C)ccc21	0.0	0.0201	nt	-0.171	-8.8
SMILES	PostGolgi yeast	DAT uptake mod	PLAP activator	Cav32 inh	PostGolgi ctrl
Nn1c(SCc2csc(-c3ccccc3)n2)nnc1-c1cccs1	3.9	0.00964	1.2	0.0111	-0.3
O=C(NCc1ccccc1)c1c(O)c2cccc3c2n(c1=O)CCC3	10.1	-0.339	1.5	-2.31	9.3
COc1ccccc1-n1cnnc1SCC(=O)c1ccc[nH]1	-21.2	1.02	0.9	0.101	3.4
CCOc1ccc(NC(=O)CN2CCN(CC(=O)Nc3cccc(F)c3)CC2)cc1	-9.4	0.569	1	0.721	1.5
Cc1ccc(NC(=O)CSc2nnnn2-c2ccc3c(c2)OCO3)cc1C	nt	1.18	nt	0.178	nt
O=C(NC1CCCC1)c1nc2c(nnn2Cc2cccc(Cl)c2)c(=O)[nH]1	-2.3	1.2	1.9	-0.711	5.6
O=C1N=C(N2CCOCC2)S/C1=C1\C(=O)N(Cc2ccccc2)c2ccccc21	nt	-0.708	1	-0.734	nt
Cc1[nH]c2ccc(-c3nnc(SCC(=O)NCc4ccco4)n3Cc3ccccc3)cc2c1C	0.5	1.98	2.1*	-4.05	9.1
CCC(=O)Nc1c(-c2cccs2)c(=O)c2ccccc2n1C	-1.1	0.369	1.1	-0.56	4.2
Cc1ccccc1-c1nc(CN2CCC(C(=O)NCCCN3CCCC3)CC2)c(C)o1	4.8	1.03	1.8	-0.352	5.9
CCCn1c(CCC(=O)O)ccc1-c1cccs1	3.0	0.485	1.3	0.386	3.9
